Source: PubChem BioAssay (NCATS)
Inconclusive results are not listed. The source made the active and inactive calls. The call rests on the fitted dose curve; in most records, active means well fitted curve in the direction sought with a large enough effect; inconclusive means small, poorly fitted or top-dose-only effect, or another doubt; inactive means no such curve, though single readings can be large; an effect the other way counts as inactive or inconclusive.

Legend:
[1] = test system: HaCat; assay: Cytotoxic Profiling of Annotated Libraries Using Quantitative High-Throughput Screening (AID 1296008); settings: Five cell lines viability, CellTiter-Glo ATP luminescence, 48-72 h; max response: active compounds read low; further: nearly all actives have a fitted effect of over 60% in size
Summary of the method: (§1)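 Cells exposed to compounds for 48 or 72 hr at 37 degrees Celsius. Viability read as ATP-coupled luminescence with CellTiter-Glo after 10 min at room temperature.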

[2] = test system: NIH3T3; assay: as above; settings: Five cell lines viability, CellTiter-Glo ATP luminescence, 48-72 h; max response: active compounds read low
Summary of the method: as §1

[3] = test system: HACAT; assay: qHTS assay to identify novel small-molecules to repurpose for Merkel cell carcinoma treatment (AID 1296009); settings: MCC and control cell lines, CellTiter-Glo viability, 72 h; at 44.8 µM (top of the series) unless noted; further: nearly all actives have a fitted effect of over 60% in size
Summary of the method: (§2)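 CellTiter-Glo luminescence after 72 hr compound exposure at 37 degree celsius gave cell viability. Libraries NPC and MIPE were run as 8- and 11-point dose responses; RLUs normalized to DMSO (negative) and no-cell (cytotoxicity) controls.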

[4] = test system: MCC-13; assay: as above; settings: MCC and control cell lines, CellTiter-Glo viability, 72 h; series mostly up to 46 µM
Summary of the method: as §2

[5] = test system: MCC-26; assay: as above; settings: MCC and control cell lines, CellTiter-Glo viability, 72 h; series mostly up to 46 µM
Summary of the method: as §2

[6] = test system: MKL-1; assay: as above; settings: MCC and control cell lines, CellTiter-Glo viability, 72 h; series mostly up to 46 µM
Summary of the method: as §2

[7] = test system: MKL-2; assay: as above; settings: MCC and control cell lines, CellTiter-Glo viability, 72 h; series mostly up to 46 µM
Summary of the method: as §2

[8] = test system: UISO; assay: as above; settings: MCC and control cell lines, CellTiter-Glo viability, 72 h; series mostly up to 46 µM
Summary of the method: as §2

[9] = test system: C33A; assay: Primary qHTS to identify gynecologic anti-cancer compounds using libraries of approved drugs and bioactive compounds (AID 1345084); settings: Gynecologic cancer cell panel viability, ATPlite luminescence, 48 h; series mostly up to 57.5 µM; further: nearly all actives have a fitted effect of over 55% in size
Summary of the method: (§3)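 ATP-based viability (ATPlite), 1,000 cells/well, 16 h pre-incubation, 48 h compound at 37 C, 5% CO2, 15 min RT before read.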

[10] = test system: CAOV3; assay: as above; settings: Gynecologic cancer cell panel viability, ATPlite luminescence, 48 h; series mostly up to 57.5 µM
Summary of the method: as §3

[11] = test system: CASKI; assay: as above; settings: Gynecologic cancer cell panel viability, ATPlite luminescence, 48 h; series mostly up to 57.5 µM
Summary of the method: as §3

[12] = test system: Es-2; assay: as above; settings: Gynecologic cancer cell panel viability, ATPlite luminescence, 48 h; series mostly up to 57.5 µM
Summary of the method: as §3

[13] = test system: HeLa; assay: as above; settings: Gynecologic cancer cell panel viability, ATPlite luminescence, 48 h; series mostly up to 57.5 µM
Summary of the method: as §3

[14] = test system: Hek293T; assay: as above; settings: Gynecologic cancer cell panel viability, ATPlite luminescence, 48 h, control line for the selectivity index; series mostly up to 57.5 µM
Summary of the method: as §3

[15] = test system: JEG-3; assay: as above; settings: Gynecologic cancer cell panel viability, ATPlite luminescence, 48 h; series mostly up to 57.5 µM
Summary of the method: as §3

[16] = test system: OV90; assay: as above; settings: Gynecologic cancer cell panel viability, ATPlite luminescence, 48 h; series mostly up to 57.5 µM
Summary of the method: as §3

[17] = test system: WaGa; assay: qHTS assay to identify novel small-molecules to repurpose for Merkel cell carcinoma treatment (AID 1296009); settings: MCC and control cell lines, CellTiter-Glo viability, 72 h; series mostly up to 46 µM; further: nearly all actives have a fitted effect of over 60% in size
Summary of the method: as §2

[18] = test system: HEK293T; assay: as above; settings: MCC and control cell lines, CellTiter-Glo viability, 72 h; at 44.8 µM (top of the series) unless noted
Summary of the method: as §2

[19] = test system: NIH3T3; assay: as above; settings: MCC and control cell lines, CellTiter-Glo viability, 72 h; at 44.8 µM (top of the series) unless noted
Summary of the method: as §2
On the % scale 0 is the no-effect control and ±100 the full control effect.

O=C(OCCN1CCOCC1)c1cccnc1Nc1cccc(C(F)(F)F)c1
inactive: outcome [1] | max response [2] -0.363% | outcome [3] | Potency [4] | Potency [5] | Potency [6] | Potency [7] | Potency [8] | Potency [9] | Potency [10] | Potency [11] | Potency [12] | Potency [13] | Potency [14] | Potency [15]

CC1CCCCN1CCCOC(=O)c1ccc(OC2CCCCC2)cc1 (configuration not stated)
inactive: outcome [1] | max response [2] -13.4% | outcome [3] | Potency [4] | Potency [5] | Potency [8] | Potency [9] | Potency [10] | Potency [11] | Potency [12] | Potency [13] | Potency [14] | Potency [15] | Potency [16]

CN1Cc2cc(C(=O)N3CCC(C4CCNCC4)CC3)ccc2N[C@@H](CC(=O)O)C1=O
inactive: outcome [1] | max response [2] 1.44% | outcome [3] | Potency [4] | Potency [5] | Potency [6] | Potency [7] | Potency [8] | Potency [17] | Potency [9] | Potency [10] | Potency [11] | Potency [12] | Potency [13] | Potency [14] | Potency [15] | Potency [16]

CO[C@@H]1[C@@H](O[C@@H]2O[C@H](C)[C@@H](O[C@H]3C[C@@](C)(O)[C@@H](O)[C@H](C)O3)[C@H](N(C)C)[C@H]2O)[C@@H](CC=O)C[C@@H](C)[C@@H](O[C@@H]2CC[C@H](N(C)C)[C@@H](C)O2)/C=C/C=C/C[C@@H](C)OC(=O)C[C@H]1OC(C)=O
inactive: outcome [1] | max response [2] -2.54% | outcome [3] | Potency [4] | Potency [5] | Potency [6] | Potency [7] | Potency [8] | Potency [9] | Potency [10] | Potency [11] | Potency [12] | Potency [13] | Potency [14] | Potency [15] | Potency [16]

COCCOCC(OC)OC
inactive: outcome [1] | max response [2] 1.4% | outcome [3] | Potency [4] | Potency [5] | Potency [6] | Potency [7] | Potency [8] | Potency [17] | Potency [9] | Potency [11] | Potency [12] | Potency [13] | Potency [14] | Potency [15] | Potency [16]

COc1ccccc1N1CCN(CC(O)COc2cc(OC)c(OC)c(OC)c2)CC1 (configuration not stated)
inactive: outcome [1] | max response [2] -5.07% | outcome [3] | Potency [4] | Potency [5] | Potency [6] | Potency [7] | Potency [8] | Potency [17] | Potency [9] | Potency [10] | Potency [11] | Potency [12] | Potency [13] | Potency [14] | Potency [15] | Potency [16]

CCCCN(CCN(CCCC)C(=O)N1CCOCC1)C(=O)N1CCOCC1
inactive: outcome [1] | max response [2] -9.41% | outcome [3] | Potency [4] | Potency [5] | Potency [6] | Potency [17] | Potency [9] | Potency [10] | Potency [11] | Potency [12] | Potency [13] | Potency [14] | Potency [15] | Potency [16]

O=C1CCCc2c(O)cccc21
inactive: outcome [1] | max response [2] -15.1% | outcome [3] | Potency [4] | Potency [5] | Potency [6] | Potency [7] | Potency [8] | Potency [17] | Potency [9] | Potency [10] | Potency [11] | Potency [12] | Potency [14] | Potency [15]

C=C(C)C(=O)OCC(O)CO (configuration not stated)
inactive: outcome [1] | max response [2] 4.75% | outcome [3] | Potency [4] | Potency [5] | Potency [6] | Potency [7] | Potency [8] | Potency [17] | Potency [9] | Potency [10] | Potency [12] | Potency [13] | Potency [14] | Potency [15] | Potency [16]

CCc1cc2cc(OC)c(OC)cc2c(Cc2ccccc2)n1
inactive: outcome [1] | max response [2] -13.3% | outcome [3] | Potency [4] | Potency [5] | Potency [6] | Potency [8] | Potency [17] | Potency [9] | Potency [10] | Potency [11] | Potency [12] | Potency [13] | Potency [14] | Potency [15] | Potency [16]

O=C(O)Cn1c(=O)n(Cc2ccc(Br)cc2F)c(=O)c2ccc(Cl)cc21
inactive: max response [1] 0.662% | outcome [2] | outcome [18] | Potency [4] | Potency [5] | Potency [6] | Potency [7] | outcome [19] | Potency [8] | Potency [17] | Potency [9] | Potency [10] | Potency [11] | Potency [12] | Potency [13] | Potency [14] | Potency [15] | Potency [16]

CCS(=O)(=O)c1ccc(OC)c(C(=O)OC)c1
inactive: max response [1] 4.82% | outcome [2] | outcome [18] | Potency [4] | Potency [5] | Potency [6] | Potency [7] | outcome [19] | Potency [8] | Potency [17] | Potency [9] | Potency [10] | Potency [11] | Potency [12] | Potency [13] | Potency [14] | Potency [15] | Potency [16]

Cc1cccc(OCC(O)CNC(C)(C)C)c1C (configuration not stated)
inactive: outcome [1] | max response [2] 0.115% | outcome [3] | Potency [4] | Potency [5] | Potency [6] | Potency [7] | Potency [8] | Potency [17] | Potency [9] | Potency [10] | Potency [11] | Potency [12] | Potency [13] | Potency [14] | Potency [15] | Potency [16]

Cc1ccc(CCn2c3c(c4cc(Cl)ccc42)CN(C)CC3)cn1
inactive: outcome [1] | max response [2] 0.803% | outcome [3] | Potency [4] | Potency [5] | Potency [6] | Potency [8] | Potency [9] | Potency [10] | Potency [11] | Potency [12] | Potency [13] | Potency [14] | Potency [15] | Potency [16]

N#CSCC(=O)O
inactive: outcome [1] | outcome [2] | outcome [3] | Potency [4] | Potency [5] | Potency [6] | outcome [19] | Potency [8] | Potency [17] | Potency [9] | Potency [10] | Potency [11] | Potency [12] | Potency [13] | Potency [14] | Potency [15] | Potency [16]
